GALC G270D act: galactocerebrosidase G270D activity enhancement, cell-based; AID 1159614; 145M-Twi-hGALC-G270D cells (Twitcher mouse brain line with human GALC G270D), HMU-beta-Gal fluorescence, 48 h; P54803; 45,000 tested, 0.1% active; Potency, µM (top dose mostly 57.5 µM), usual class: activators; further: nearly all actives have a fitted effect of over 65% in size
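Brain-derived Twitcher mouse 145M-Twi cells stably expressing human GALC-G270D or wild-type GALC, treated live, then residual GALC activity read by fluorescence of HMU-b-Gal substrate (0.1 mM final) in citrate-phosphate buffer pH 5.2 with sodium taurocholate. Signal increase indicates enhancement.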
NTMT1 inhibitor: inhibitors of human N-terminal methyltransferase NTMT1. Q9BV86. NTMT1 MTase-Glo SAH luminescence, purified enzyme. Potency, µM (highest dose often 114 µM), actives largely listed as inhibitors. 59,000 tested, 2.5% active; further: nearly all actives have a fitted effect of over 65% in size
GALK inhibitor: inhibitors of human galactokinase (GALK) | AID 1347072 | Potency, µM (top dose mostly 57.5 µM), actives largely listed as inhibitors | 44,000 tested, under 10 active | P51570 | recombinant GALK, Kinase-Glo ATP luminescence, 1 h
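Luminescent ATP-depletion readout (Kinase-Glo Plus) after 1 h room-temperature incubation of human GALK (5 nM) with galactose 100 µM and ATP 35 µM, pH 8.0 HEPES/Mg2+ buffer; compounds tested in qHTS format.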
TSG101-PTAP inh: TSG101-PTAP interaction inhibition, HIV-1 budding | AID 1347069 | Q99816 | Potency, µM (series often up to 115 µM), actives largely listed as inhibitors | 44,000 tested, under 10 active | Fluorescence polarization, FITC-PTAP peptide/Tsg101, 20 min
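Steps: Tsg101 binding domain (10 uM final) in HEPES pH 7.5/NaCl/Tween 20/EDTA/TCEP; add compound; add FITC-PTAP peptide (50 nM final); incubate 20 min r.t.; read polarization.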
B2AR arrestin ag: beta-arrestin recruitment by human beta2-adrenergic receptor ligands; HTLA Tango cells, beta-arrestin recruitment, luciferase luminescence, 18 h; 44,000 tested, under 10 active; Potency, µM (top dose mostly 46.1 µM), hits mostly activators; AID 1347077
Target sequence (P07550 whole entry, looked up): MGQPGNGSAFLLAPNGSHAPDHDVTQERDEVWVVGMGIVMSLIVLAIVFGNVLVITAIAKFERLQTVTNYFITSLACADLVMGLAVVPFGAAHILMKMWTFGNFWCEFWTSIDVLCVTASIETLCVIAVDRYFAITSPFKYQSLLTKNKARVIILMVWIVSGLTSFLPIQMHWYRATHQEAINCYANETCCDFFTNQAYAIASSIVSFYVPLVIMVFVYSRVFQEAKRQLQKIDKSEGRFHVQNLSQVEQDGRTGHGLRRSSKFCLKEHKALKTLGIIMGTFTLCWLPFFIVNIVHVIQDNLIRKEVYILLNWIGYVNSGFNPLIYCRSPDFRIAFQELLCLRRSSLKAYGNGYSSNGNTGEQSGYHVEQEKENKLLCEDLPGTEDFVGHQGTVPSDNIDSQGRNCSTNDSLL
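Tango cell line, 1% FBS DMEM; cpd titration up to 46 microM; 18 hr, 37 degrees C, 5% CO2. Luciferin/ATP substrate mix added, 15 min RT, luminescence. %Activity, CRC fitting, curve-class categorization.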
FH mod: Identification of activators of human fumarate hydratase by quantitative high-throughput screening | Potency, µM (titrated, usually from 79.9 µM), actives largely listed as inhibitors | 54,000 tested, 0.22% active | Fumarate hydratase, mitochondrial (Homo sapiens), P07954 | FH coupled MDH/diaphorase resazurin fluorescence, 15 min | AID 1347055, 2019; further: the screen sought activators but most active calls are inhibition curves; nearly all actives have a fitted effect of over 45% in size
Hits are given with their value; ! = not confirmed by another sample; [ ] = dose if it differs, or a comment. This excerpt belongs to a sample that is enriched for hits. The call rests on the fitted dose curve; in most records, active means well fitted curve in the direction sought with a large enough effect; inconclusive means small, poorly fitted or top-dose-only effect, or another doubt; inactive means no such curve, though single readings can be large; an effect the other way counts as inactive or inconclusive.

Screening COc1ccc(-c2cc3onc(-c4ccncc4)c3c(=O)n2C)cc1 returned NTMT1 inhibitor inconclusive and FH mod inactive.
CCc1ccc(NCc2cc3cc4c(cc3n(CC(=O)Nc3cccc(OC)c3)c2=O)OCO4)cc1 was read as GALC G270D act 28µM, NTMT1 inhibitor inactive, GALK inhibitor inactive, TSG101-PTAP inh inactive, B2AR arrestin ag inactive and FH mod inactive.
For O=C(CSc1nc(=O)n(CCN2CCOCC2)c2c1CCC2)Nc1cccc(Cl)c1 the results were GALC G270D act inactive, NTMT1 inhibitor inactive, GALK inhibitor inactive, TSG101-PTAP inh inactive, B2AR arrestin ag inactive and FH mod inactive.
`Fc1cccc(CNc2ncnc3ccc(-c4ccc5c(c4)OCO5)cc23)c1` gave NTMT1 inhibitor inactive.
Screening CC(C)c1ccccc1Cc1cc(C(=O)Nc2ccc(S(=O)(=O)c3ccccc3C(C)(C)C)cc2)c(O)c(O)c1O returned NTMT1 inhibitor 71µM! and FH mod inactive.
`CC(=O)c1ccc(NC(=O)CN2C(=O)c3cccnc3Sc3ccccc32)cc1` gave GALC G270D act inactive, NTMT1 inhibitor inactive, GALK inhibitor inactive, TSG101-PTAP inh inactive, B2AR arrestin ag inactive and FH mod inactive.
Screening Oc1ccc(C(O)CNCCCCCCNCC(O)c2ccc(O)c(O)c2)cc1O (stereo unspecified) returned GALC G270D act inactive, NTMT1 inhibitor 35µM and FH mod inactive.
`C=CC(=O)N1CC[C@@H](Oc2nc(Nc3ccc(N4CCC(N5CCN(C)CC5)CC4)cc3)c(C(N)=O)nc2CC)C1` gave NTMT1 inhibitor 4µM.
O=C(c1ccc(F)c(F)c1Nc1ccc(I)cc1F)N1CC(O)([C@@H]2CCCCN2)C1 was read as NTMT1 inhibitor 31.6µM! and FH mod inactive.
`CC(=O)c1ccc(N2CCN(C(=O)Nc3ccc(C(C)C)cc3)CC2)cc1` gave GALC G270D act inactive, NTMT1 inhibitor inactive, GALK inhibitor inactive, TSG101-PTAP inh inactive, B2AR arrestin ag inactive and FH mod inactive.
Screening Cc1ccc(Nc2nccc(N(C)c3ccc4c(C)n(C)nc4c3)n2)cc1S(N)(=O)=O returned GALC G270D act inactive, NTMT1 inhibitor 16µM! and FH mod inactive.
Screening COc1ccc(C)cc1NC(=O)c1ccc2c(=O)n3c(nc2c1)CCCCC3 returned GALC G270D act inactive, NTMT1 inhibitor 79µM, GALK inhibitor inactive, TSG101-PTAP inh inactive, B2AR arrestin ag inactive and FH mod inactive.
For COc1c/c(=C2\C=c3ccccc3=N2)[nH]/c1=C\c1[nH]c(C)cc1C the results were NTMT1 inhibitor inconclusive and FH mod inactive.
For COc1ccc(N2CCN(C(=O)Nc3cccc(C(F)(F)F)c3)CC2)cc1 the results were GALC G270D act inactive, NTMT1 inhibitor inconclusive, GALK inhibitor inactive, TSG101-PTAP inh inactive, B2AR arrestin ag inactive and FH mod inactive.
For COc1cccc(-n2cnc3cc(C(=O)N4CCCCC4)ccc32)c1 the results were NTMT1 inhibitor inactive.
Screening CCOC(=O)NNc1ccc(N(CC)CC(C)O)nn1 (stereo unspecified) returned GALC G270D act inactive, NTMT1 inhibitor 28.2µM and FH mod inactive.
For CN1CCN(c2ccc(Nc3ncc4cc(C#N)c(=O)n(C5CCCC5)c4n3)cc2)CC1 the results were NTMT1 inhibitor inactive.
For Cc1ccc(-n2ncc3c(NCCCN4CCOCC4)ncnc32)cc1C the results were GALC G270D act inactive, NTMT1 inhibitor 50.1µM, GALK inhibitor inactive, TSG101-PTAP inh inactive, B2AR arrestin ag inactive and FH mod inactive.
`CCOCCn1nc(CC)c2nc(N3CCC(C(=O)O)CC3)nc(Nc3cc(C)ccn3)c21` gave NTMT1 inhibitor inactive and FH mod inactive.

Screening data from PubChem.
